# According to PubChem BioAssay AID1851 (National Center for Advancing Translational Sciences (NCATS), 2009):
# Out of some 16,000 compounds screened, about 5,700 (36%) were called active. Inconclusive results (about 24%) are left out. The list shows a part of the results. Unmarked numbers belong to inactive results. Calls follow the shape of the dose curve; as a rule, active = well fitted curve in the direction sought with a large enough effect; inconclusive = small, poorly fitted or top-dose-only effect, or effect the other way; inactive = no such curve, though single readings can be large or run the other way.
# Target: Cytochrome P450 1A2 (Homo sapiens) (UniProt P05177)
# Assay: Cytochrome panel assay with activity outcomes
# Conditions: recombinant CYP, pro-luciferin dealkylation, luminescence, p450-cyp1a2; series mostly up to 57.1 µM
# % is scaled to controls: 0 for no effect and ±100 for the full control effect.
# Sequence of Cytochrome P450 1A2 (Homo sapiens) (P05177 whole entry, looked up): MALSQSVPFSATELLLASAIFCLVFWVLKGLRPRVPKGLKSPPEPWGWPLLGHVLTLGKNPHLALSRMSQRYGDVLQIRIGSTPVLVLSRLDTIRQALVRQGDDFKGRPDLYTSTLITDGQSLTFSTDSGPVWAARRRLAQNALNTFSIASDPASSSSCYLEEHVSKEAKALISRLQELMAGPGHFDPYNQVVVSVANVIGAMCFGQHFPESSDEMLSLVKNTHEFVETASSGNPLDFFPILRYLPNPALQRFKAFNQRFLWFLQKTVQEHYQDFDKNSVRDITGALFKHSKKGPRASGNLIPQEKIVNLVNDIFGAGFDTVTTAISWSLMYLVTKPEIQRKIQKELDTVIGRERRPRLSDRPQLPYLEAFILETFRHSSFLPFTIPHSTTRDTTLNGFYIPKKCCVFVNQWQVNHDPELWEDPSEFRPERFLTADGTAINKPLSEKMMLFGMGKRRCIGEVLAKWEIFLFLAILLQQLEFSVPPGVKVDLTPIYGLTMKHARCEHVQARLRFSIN
SMILES,AC50,"activity, negative = inhibition"
O=C1c2ccc3c4c(ccc(c24)C(=O)N1c1ccc2ccccc2c1)CC3,0.794 µM (active),
CC(=O)Nc1ccc(NCN2C(=O)C3C4CCC(C4)C3C2=O)cc1 (stereo not drawn),inactive,
C=CCc1cc(C=O)cc(OC)c1OCc1ccc(Cl)cc1,1.12 µM (active),
C=C(CC)C(=O)c1ccc(OCC(=O)O)c(Cl)c1Cl,inactive,
C[C@H](CCC(=O)NCC(=O)O)[C@H]1CC[C@H]2[C@H]3[C@@H](C[C@@H](O)[C@]12C)[C@]1(C)CC[C@H](O)C[C@@H]1C[C@@H]3O,inactive,
O=c1c2c(-c3cccs3)csc2ncn1-c1ccc(Br)cc1,0.794 µM (active),
CO[C@@H]1/C=C\CC(=O)N[C@@H](C)C(=O)OC[C@H](NS(=O)(=O)c2ccc(C)cc2)[C@H](C)/C=C\CC(=O)OC[C@H]1C,,8.52% [at 11.4 µM]
CCOc1ccc(C(=O)Cc2cc(OC)c(OC)cc2[N+](=O)[O-])cc1,inactive,
Cc1ccc2c(c1)N(CCC(=O)NCCN1CCOCC1)C(=O)CO2,inactive,
COCCNc1nc(-c2ccccc2CN(C)C)nc2ccccc12,10 µM (active),
c1ccc(CSc2nnc3c4ccccc4c4ccccc4c3n2)cc1,0.2 µM (active),
Cc1nc(-c2cccnc2)sc1C(N)=O,14.1 µM (active),
Cc1cc(C)n(-c2nc3c(c(=O)[nH]c(=O)n3C)n2CC(C)C)n1,inactive,
COc1ccc(-c2coc3cc4oc(=O)cc(C)c4cc23)cc1F,2 µM (active),
O=C(Nc1cccc(C(F)(F)F)c1)c1ccc(Cn2cc(Br)cn2)o1,2 µM (active),
N#C/C(=C\NC(=S)c1ccncc1)c1nc2ccccc2s1,3.16 µM (active),
COc1ccc(NC(=O)N2CCC3(CC2)CCN(C(=O)c2cccn2C)CC3)cc1,inactive,
COc1cccc([C@@H]2Oc3ccc(OC)cc3/C(=N/O[C@@H](C)CN3CCCCc4nc(C)c(C)cc43)[C@@H]2O)c1,,-8.62% [at 11.4 µM]
CC1(C)CC(=O)c2cn3ncnc3nc2C1,inactive,
Cc1cc(Cl)ccc1OCC(=O)Nc1nc(N)nc(N)n1,,2.06% [at 2.29 µM]
C[C@H](N)C(=O)O,inactive,
COc1ccc(-c2cc(C(F)(F)F)nc(N3CCN(C)CC3)n2)cc1OC,2.82 µM (active),
C[C@@](N)(Cc1ccc(O)cc1)C(=O)O,inactive,
CC1(C)Cc2ccccc2C(N/N=C/c2cccc(F)c2)=N1,11.2 µM (active),

SMILES,AC50,"activity, negative = inhibition"
Oc1ccc(Cl)cc1C=Nc1cnc2ccccc2c1,,-13.2% [at 2.29 µM]
COc1ccc(C(=O)N2CCC3(CCCN(Cc4ccncc4)C3)CC2)cc1,inactive,
COc1ccc(C(=O)NN)cc1COc1ccc(Br)cc1,0.2 µM (active),
O=C(O)c1ccc(SSc2ccc(C(=O)O)cn2)nc1,3.16 µM (active),
CC[C@]1(O)C[C@@H]2CN(CCc3c([nH]c4ccccc34)[C@](C(=O)OC)(c3cc4c(cc3OC)N(C=O)[C@H]3[C@@](O)(C(=O)OC)[C@H](C(=O)OC)[C@@]5(CC)C=CCN6CC[C@]43[C@H]65)C2)C1,inactive,
O=C(N/N=C\c1ccc2c(c1)CCC2)c1ccccc1O,2 µM (active),
Cc1cc([N+](=O)[O-])ccc1NCc1ccccc1,2.82 µM (active),
Cc1noc(C)c1C(=O)N1CCC2(CC1)CN(c1ncccn1)C2,inactive,
Cc1cc2c(nc1C)CCCCN2C[C@H](C)O/N=C\[C@@H](C)[C@H](OCc1ccccc1)C(C)C,,-17.4% [at 11.4 µM]
CC(=O)C1=C(O)C=C(c2ccco2)CC1c1ccco1 (stereo not drawn),5.01 µM (active),
Cc1ccc2c(c1)N(CC(=O)NC1CCC(C)CC1)C(=O)CO2 (stereo not drawn),inactive,
CCC1CC(CSc2ncn[nH]2)OC1=O (stereo not drawn),inactive,
O=C(Nc1nccs1)C1Cc2ccccc2CN1S(=O)(=O)c1ccc(F)cc1 (stereo not drawn),2.24 µM (active),
CC[C@](N)(C(=O)O)C(C)C,,-14.6% [at 11.4 µM]
CC(=O)Nc1ccc(N2C(=O)CC(c3ccccc3)CC2=O)cc1,inactive,
COc1ccc2[nH]c(=O)c(NC(N)=S)nc2c1,3.55 µM (active),
CCn1c(=O)[nH]c2cc(Cl)c(Cl)cc21,0.251 µM (active),
Cc1cc(C)n2nc(SCC(=O)N/N=C/c3ccccc3F)nc2n1,15.8 µM (active),
CCCCNCCOCCSc1ccc(Cl)cc1,12.6 µM (active),
COc1ccccc1N1CCN(CCCCNC(=O)c2ccc3ccccc3c2)CC1,inactive,
COc1ccc(-c2ccc(=O)n(CC(=O)Nc3nnc(C(C)C)s3)n2)cc1OC,inactive,
Cn1c(=O)cc(OCCCC(=O)Nc2cccnc2)c2ccccc21,2 µM (active),
CN(C)c1ncc2nc(-c3ccc(Cl)cc3)c(=O)n(C)c2n1,1.58 µM (active),
Cc1sc(NC(=O)C(C)C)c(C(=O)Nc2ccccc2)c1C,1.26 µM (active),

SMILES,AC50,"activity, negative = inhibition"
NC(=S)Nc1cc2ccccc2c2ccccc12,0.0708 µM (active),
CC(=O)Nc1ccc2c(c1)OCCO2,10 µM (active),
O=C1c2ccccc2NC(c2ccc(Cl)cc2Cl)N1O (stereo not drawn),6.31 µM (active),
CC[N+](CC)(CC)CC,inactive,
CCSc1nc2c(c(=O)[nH]1)C(c1ccncc1)C(C(=O)OC(C)C)=C(C)N2 (stereo not drawn),15.8 µM (active),
CCOC(=O)C(Sc1ncnc2c1sc1nc(N3CCOCC3)c3c(c12)CCCC3)c1ccccc1 (stereo not drawn),inactive,
CCCc1cc(=O)oc2cc(OCc3cc(OC)c(OC)c(OC)c3)c(Cl)cc12,inactive,
O=C(O)/C=C\c1ccc(O)c(O)c1,inactive,
Cn1c(=O)n(C)c2cc(S(=O)(=O)O)ccc21,inactive,
CCC(=O)OCC(=O)[C@@]1(OC(=O)CC)[C@H](C)C[C@@H]2[C@H]3CCC4=CC(=O)C=C[C@]4(C)[C@]3(Cl)[C@@H](O)C[C@@]21C,,-7.99% [at 25.6 µM]
CCCCCC(=O)N1CC2(CC(c3cccc(NC(=O)c4ccccc4)c3)=NO2)C[C@@H]1C(N)=O (stereo partly drawn),inactive,
CCCNC(=O)c1cc2c(C(F)(F)F)nn(C)c2s1,0.794 µM (active),
COc1ccc(OC)c(C(=O)CN2C(=O)NC(C)(c3ccccc3)C2=O)c1 (stereo not drawn),inactive,
CC(=O)Nc1ccc(C#Cc2ccc(NC(C)=O)cc2)cc1,inactive,
Cc1cc2ccccn2c1C(=O)c1nc(N2CCOCC2)ncc1Cl,15.8 µM (active),
c1cncc(-c2cncnc2-n2ccnc2)c1,20 µM (active),
Cc1ccc(CNC(=O)C2CC(c3ccccc3[N+](=O)[O-])=NO2)o1 (stereo not drawn),6.31 µM (active),
O=c1cc(N2CCN(c3cccc(Cl)c3)CC2)[nH]c(=O)n1C1CCCCC1,inactive,
O=C(O)CNC(=O)[C@@H](CS)Cc1ccccc1,inactive,
N#Cc1cc(N)ccc1Sc1ccc(Cl)cc1,1.78 µM (active),
CCC(=O)NC(NCC1CCCO1)C(Cl)(Cl)Cl (stereo not drawn),inactive,
Cn1cccc1CC(=O)N/N=C\c1cccs1,15.8 µM (active),
Cc1ccc(NNS(=O)(=O)c2ccc(C)cc2)cc1,2.82 µM (active),
O=C(c1ccccc1)c1c[nH]c(C(=O)NCc2cccnc2)c1,3.55 µM (active),

SMILES,AC50,"activity, negative = inhibition"
COc1ccc(CNc2ncnc3ccc(-c4cccc(C#N)c4)cc23)c(OC)c1,3.16 µM (active),
Cc1ccc(/C=C/c2nnc(-c3cccs3)o2)cc1,8.91 µM (active),
COc1ccc(S(=O)(=O)N(C)CC(=O)NCc2ccco2)cc1,inactive,
Cc1ccc(O)c(C(=O)c2cc(C#N)c(=O)n(-c3c(C)n(C)n(-c4ccccc4)c3=O)c2)c1,inactive,
COc1cccc(Nc2ncc3nc(-c4cccs4)c(=O)n(CCC#N)c3n2)c1,2.51 µM (active),
NC(N)=N/N=C\c1ccc(O)c(C(=O)O)c1,,-11.9% [at 2.29 µM]
CO/N=C(\C)CCN1CCCCc2nc(C)c(C)cc21,,-3.72% [at 11.4 µM]
CC(C)NC1(C(N)=O)CCN(Cc2ccccc2)CC1,,7.61% [at 2.29 µM]
CC/C=C\CC[C@H](O)C1=CCCCC1=O,,-2.33% [at 11.4 µM]
CCOc1c(OC(C)=O)ccc(/C=C2\N=C(SCC)SC2=O)c1[N+](=O)[O-],0.631 µM (active),
COC(=O)c1c(C)[nH]c(C)c1C(=O)c1ccccc1Cc1ccccc1,0.251 µM (active),
CC(C)=CCc1c2c(c3occ(-c4ccc(O)c(O)c4)c(=O)c3c1O)C=CC(C)(C)O2,,-3.01% [at 2.29 µM]
COC(=O)[C@@]1(Cc2ccc(F)cc2)[C@H]2c3cc(C(=O)N(C)C)n(Cc4ccc(C)c(F)c4F)c3C[C@H]2CN1C(=O)c1ccccc1,inactive,
O=C1[C@H]2[C@H]3[C@H](O)[C@H](O)C/C(=N/OCc4ccccc4)[C@@H]3CC[C@@H]2C(=O)N1C[C@@H]1CCCO1,,1.8% [at 11.4 µM]
CCOC(=O)Cc1csc(NC(=O)c2ccc(S(=O)(=O)N3CCCCC3)cc2)n1,15.8 µM (active),
C=C1C(=O)O[C@@H]2[C@@H]1CC/C(C)=C\CC[C@@]1(C)O[C@H]21,inactive,
c1ccc(/C(=N/Nc2nc3ccccc3s2)c2ccccn2)cc1,3.16 µM (active),
O=C(O)/C=C\C(=O)Nc1cccc2c1-c1ccccc1C2=O,2.51 µM (active),
CN1CCN(c2ncc3nc(-c4ccc(F)cc4)c(=O)n(C4CC4)c3n2)CC1,12.6 µM (active),
CN(C)C[C@H]1CCC2=C(C1=O)C(c1ccc(Cl)c(Cl)c1)C1=C(CC[C@H](CN(C)C)C1=O)O2,,-2.04% [at 2.29 µM]
C[N+]1(CCC[N+]2(C)C[C@H]3[C@H](C2)[C@H]2C=C[C@@H]3CC2)CCOCC1 (stereo partly drawn),,-11% [at 11.4 µM]
